In general, residual activity refers to the signal under treatment as a percentage of the control signal.

From ChEMBL document CHEMBL2218924, “A broad activity screen in support of a chemogenomic map for kinase signalling research and drug discovery” (Biochem J, 2013) come the findings set out here.

Molecules are shown by their SMILES.

The target in the first assay is Tyrosine-protein kinase Yes (Homo sapiens) (UniProt P07947). As to conditions: at 1 µM.
Tyrosine-protein kinase Yes (Homo sapiens), sequence (P07947 2-543 limits assumed): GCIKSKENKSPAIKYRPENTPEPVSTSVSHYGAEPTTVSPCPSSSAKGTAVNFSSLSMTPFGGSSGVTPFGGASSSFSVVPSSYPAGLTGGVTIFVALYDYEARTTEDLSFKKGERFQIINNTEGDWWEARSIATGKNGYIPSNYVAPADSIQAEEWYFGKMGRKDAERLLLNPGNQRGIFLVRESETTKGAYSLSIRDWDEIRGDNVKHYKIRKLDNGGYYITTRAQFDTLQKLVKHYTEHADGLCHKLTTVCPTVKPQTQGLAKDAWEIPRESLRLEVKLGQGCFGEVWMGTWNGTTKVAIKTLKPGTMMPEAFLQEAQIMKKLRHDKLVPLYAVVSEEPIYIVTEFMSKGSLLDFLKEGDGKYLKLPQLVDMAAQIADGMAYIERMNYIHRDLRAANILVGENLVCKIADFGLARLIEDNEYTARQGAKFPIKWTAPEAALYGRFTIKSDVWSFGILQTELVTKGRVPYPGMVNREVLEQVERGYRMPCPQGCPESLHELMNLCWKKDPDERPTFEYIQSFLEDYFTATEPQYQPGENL
As for `c1ccc(-c2n[nH]cc2-c2ccnc3ccccc23)nc1`, the residual activity stood at 98%.
`COc1ccc(CNc2nc(N(CCO)CCO)nc3c2ncn3C(C)C)cc1`: the residual activity is 100%.
Take `CO[C@@H]1[C@H](N(C)C(=O)c2ccccc2)C[C@H]2O[C@]1(C)n1c3ccccc3c3c4c(c5c6ccccc6n2c5c31)C(=O)NC4`: the residual activity is 5%.
On the same count and under the same terms, with `C[C@@H](N)[C@H]1CC[C@H](C(=O)Nc2ccncc2)CC1` the figure was 108%.
Same read-out and setting: the result for `Cc1cccc(-c2[nH]c(C(C)(C)C)nc2-c2ccc3c(c2)OCO3)n1` reads 103%; that for `Cc1cc(Nc2nc(-c3ccccc3)nc3ccccc23)n[nH]1`, 6%; that for `O=C1Nc2ccc(Br)cc2/C1=C\c1cc2c([nH]1)CCCC2`, 79%.
`Cc1cc2ncc(-c3ccccc3)nc2cc1C`: the residual activity turned out to be 109%.
Regarding `CCN(CC)C(=O)c1ccc(Nc2nc(OCC3CCCCC3)c3nc[nH]c3n2)cc1`, the residual activity was 13%.
As for `O=C1c2ccccc2-[n+]2ccc3c([nH]c4ccccc43)c21`, the residual activity was found to be 113%.
In the case of `Cc1ccc(S(=O)(=O)/C=C/C#N)cc1`, the residual activity stood at 123%.
The same measure, in the same setting: with `N#CCCc1ccc2c(c1)-c1[nH]c3ccc([N+](=O)[O-])cc3c1CC(=O)N2` the figure was 9%.
Take `c1ccc(-c2n[nH]c3c2oc2ccccc23)cc1`: the residual activity was found to be 99%.
Same read-out and setting: with `CO[C@H]1C[C@@H]2CC[C@@H](C)[C@@](O)(O2)C(=O)C(=O)N2CCCC[C@H]2C(=O)O[C@H]([C@H](C)C[C@@H]2CC[C@@H](O)[C@H](OC)C2)CC(=O)[C@H](C)/C=C(\C)[C@@H](O)[C@@H](OC)C(=O)[C@H](C)C[C@H](C)/C=C/C=C/C=C/1C` the figure was 103%; with `Nc1cccc(-c2cc3c(Oc4cccc(O)c4)ncnc3[nH]2)c1`, 1%.
In the case of `COc1ccc(S(=O)(=O)N(CCO)c2ccccc2CN(C)C/C=C/c2ccc(Cl)cc2)cc1`, the residual activity was 119%.
Still for that read-out and setting: the result for `O=C1Nc2ccccc2/C1=C1/Nc2ccccc2/C1=N\OCCC(O)CO` (stereo unspecified) reads 8%; that for `COc1cc2ncnc(Nc3ccc(NC(=O)c4ccccc4)cc3)c2cc1OC`, 96%; that for `N#Cc1cnc2cnc(NCc3cccnc3)cc2c1Nc1ccc(F)c(Cl)c1`, 9%.
Still for that read-out and setting: with `Ic1cccc(CSc2nnc(-c3ccncc3)o2)c1` the figure was 96%.
On the same count and under the same terms, with `O=C(Nc1cccc(Nc2cc(Nc3cccc(C(F)(F)F)c3)ncn2)c1)C1CC1` the figure was 76%; with `O=[N+]([O-])c1ccc(-c2nc(-c3ccc(F)cc3)c(-c3ccncc3)[nH]2)cc1`, 103%; with `O=Nc1c(-c2c(O)[nH]c3ccccc23)[nH]c2ccccc12`, 17%.
For `CN(C)CCCn1cc(C2=C(c3c[nH]c4ccccc34)C(=O)NC2=O)c2ccccc21`, the residual activity came out at 105%.
Same read-out and setting: the result for `O=C1Nc2cc(Br)ccc2/C1=C1/Nc2ccccc2/C1=N\O` reads 1%; that for `O=C1NC(=O)/C(=C/c2ccc3c(c2)OC(F)(F)O3)S1`, 117%; that for `Nc1n[nH]c2nnc(-c3c(-c4ccccc4)nn4ccccc34)cc12`, 93%.
On the same count and under the same terms, the result for `Nc1nc(Nc2ccc(S(N)(=O)=O)cc2)nn1C(=S)Nc1c(F)cccc1F` reads 3%; that for `Cn1cnc2cc3c(Nc4cccc(Br)c4)ncnc3cc21`, 31%.

The next assay has the same target. As to conditions: at 10 µM.
On to `c1ccc(-c2n[nH]cc2-c2ccnc3ccccc23)nc1`, for which the residual activity turned out to be 53%.
On the same count and under the same terms, with `Cn1nc2c3c(cccc31)C(=O)c1ccccc1-2` the figure was 95%; with `COc1ccc(CNc2nc(N(CCO)CCO)nc3c2ncn3C(C)C)cc1`, 89%; with `CO[C@@H]1[C@H](N(C)C(=O)c2ccccc2)C[C@H]2O[C@]1(C)n1c3ccccc3c3c4c(c5c6ccccc6n2c5c31)C(=O)NC4`, 4%.
Still for that read-out and setting: with `C[C@@H](N)[C@H]1CC[C@H](C(=O)Nc2ccncc2)CC1` the figure was 94%.
For the compound `Cc1cccc(-c2[nH]c(C(C)(C)C)nc2-c2ccc3c(c2)OCO3)n1`, the residual activity came out at 44%.
On to `Cc1cc(Nc2nc(-c3ccccc3)nc3ccccc23)n[nH]1`, for which the residual activity worked out at 1%.
Same read-out and setting: with `O=C1Nc2ccc(Br)cc2/C1=C\c1cc2c([nH]1)CCCC2` the figure was 63%; with `Cc1cc2ncc(-c3ccccc3)nc2cc1C`, 106%; with `CCN(CC)C(=O)c1ccc(Nc2nc(OCC3CCCCC3)c3nc[nH]c3n2)cc1`, 1%.
As for `O=C1c2ccccc2-[n+]2ccc3c([nH]c4ccccc43)c21`, the residual activity came to 86%.
Still for that read-out and setting: the result for `Cc1ccc(S(=O)(=O)/C=C/C#N)cc1` reads 103%; that for `c1ccc2c(-c3ccncc3)c[nH]c2c1`, 97%; that for `Cc1cncc2cccc(S(=O)(=O)N3CCCN(C(=O)CN)C[C@H]3C)c12`, 49%.
On the same count and under the same terms, the result for `N#CCCc1ccc2c(c1)-c1[nH]c3ccc([N+](=O)[O-])cc3c1CC(=O)N2` reads 0%.
Consider `c1ccc(-c2n[nH]c3c2oc2ccccc23)cc1`, for which the residual activity stood at 67%.
Still for that read-out and setting: the result for `Nc1cccc(-c2cc3c(Oc4cccc(O)c4)ncnc3[nH]2)c1` reads -1%.
Consider `COc1ccc(S(=O)(=O)N(CCO)c2ccccc2CN(C)C/C=C/c2ccc(Cl)cc2)cc1`, for which the residual activity was determined as 79%.
With `O=C1Nc2ccccc2/C1=C1/Nc2ccccc2/C1=N\OCCC(O)CO` (stereo unspecified), the residual activity was 2%.
Take `COc1cc2ncnc(Nc3ccc(NC(=O)c4ccccc4)cc3)c2cc1OC`: the residual activity was determined as 30%.
On the same count and under the same terms, with `N#Cc1cnc2cnc(NCc3cccnc3)cc2c1Nc1ccc(F)c(Cl)c1` the figure was 5%.
The same measure, in the same setting: with `Ic1cccc(CSc2nnc(-c3ccncc3)o2)c1` the figure was 84%; with `O=C(Nc1cccc(Nc2cc(Nc3cccc(C(F)(F)F)c3)ncn2)c1)C1CC1`, 60%; with `O=[N+]([O-])c1ccc(-c2nc(-c3ccc(F)cc3)c(-c3ccncc3)[nH]2)cc1`, 102%.
Still for that read-out and setting: with `N#CC(C#N)=C(N)/C(C#N)=C/c1ccc(O)cc1` the figure was 93%; with `O=Nc1c(-c2c(O)[nH]c3ccccc23)[nH]c2ccccc12`, 0%; with `CN(C)CCCn1cc(C2=C(c3c[nH]c4ccccc34)C(=O)NC2=O)c2ccccc21`, 33%.
Consider `O=C1Nc2cc(Br)ccc2/C1=C1/Nc2ccccc2/C1=N\O`, for which the residual activity worked out at 4%.
On to `O=C1NC(=O)/C(=C/c2ccc3c(c2)OC(F)(F)O3)S1`, for which the residual activity was 116%.
Still for that read-out and setting: the result for `Nc1n[nH]c2nnc(-c3c(-c4ccccc4)nn4ccccc34)cc12` reads 33%; that for `Nc1nc(Nc2ccc(S(N)(=O)=O)cc2)nn1C(=S)Nc1c(F)cccc1F`, 2%; that for `Cn1cnc2cc3c(Nc4cccc(Br)c4)ncnc3cc21`, 14%.
